Measured values published in ChEMBL document CHEMBL3988442, “University of Dundee, Small-Polar-MMV Screening Library” (2021).
About 13,000 (27%) of roughly 48,000 compounds showed an effect of 50% or more. This is one part of the list.

system: Wolbachia pipientis; test: Anti-Wolbachia Cell-Based Screen; assay type: functional; design: scale not given: in the data most compounds retested in dose-response had high values; settings: 5 µM

Compound | Percent Effect
O=C(CCc1ccccc1)Nc1ncccc1OC(F)F | -7.341%
CC(Cc1cnccn1)NC(=O)c1cccc(CC2CCNCC2)c1 (stereo not given) | -6.406%
COc1c(C2CCCN2C(=O)Cc2c(C)noc2C)c(C)nn1C (stereo not given) | -5.371%
COc1cc(CNc2nc(C3CC3)no2)cc(OC)c1OC | 3.811%
Fc1cc(CNCc2ccc3c(c2)CCO3)ccc1N1CCOCC1 | 14.1%
CCOCC(=O)N(Cc1ccco1)c1ccc(OC)c(F)c1 | -17.42%
COC(CNC(=O)c1ccoc1)c1cccc(Cl)c1 (stereo not given) | -9.296%
COc1ccc(Cl)cc1CNCCCn1ccnc1 | 10.95%
Cc1cc(C[C@@H]2CCC[C@H]2NCc2c[nH]nc2-c2ccccc2)on1.O=C(O)CC(O)(CC(=O)O)C(=O)O | 114%
Cc1[nH]c2c(F)cccc2c1CC(=O)NCCCNc1cccnc1 | 12%
O=C1COc2ccc(S(=O)(=O)NC3CC3)c3c2N1CCC3 | -10.68%
Cc1nc(C2CCN(C(=O)c3ccc(=O)n(C)c3)CC2)c2sccn12 | -4.246%
CCN(CC)c1nc2sc(C(=O)NCC(=O)OC)cc2s1 | -6.557%
NC(=O)CN1CCCN(C(=O)c2ccn(-c3ccc(F)cc3)n2)CC1 | 9.69%
Cc1noc(C)c1CN(C)c1ncnc2onc(C)c12 | 10.95%
COCC(c1cccc(C(F)(F)F)c1)N(C)C(=O)c1ccncc1 (stereo not given) | -9.987%
CC(C)c1nc(C2CCCN(Cc3nnc(C4CC4)o3)C2)no1 (stereo not given) | -2.987%
COc1cc(C2(C(=O)N3CCCC(n4cncn4)C3)CC2)ccc1C (stereo not given) | 127.9%
COc1cccc(CCC2CCCN(C(=O)c3cnccn3)C2)c1 (stereo not given) | -42.01%
CC(OCc1ccccc1)C(=O)NCc1ccc(N(C)C)cc1 (stereo not given) | 130.9%
Nc1ncc(C(=O)N2CCC(O)(CO)CC2)c(-c2ccccc2)n1 | -11.61%
O=C(CCc1ccncc1)NCc1csc(Br)c1 | 90.69%

Compound | Percent Effect
CC(NC(=O)N(C)Cc1ccc(Cl)s1)c1ccccn1 (stereo not given) | 6.324%
CC(C)(C)n1cc(C#N)cc1NC(=O)CCNC(=O)c1ccco1 | -15.76%
COc1ccc2c(c1)C1(CCN(Cc3ccccn3)CC1)N(C)CC2.O=C(O)C(F)(F)F.O=C(O)C(F)(F)F | -3.791%
O=C(NCc1ccoc1)Nc1ccc(CN2CCOC2=O)cc1 | -1.544%
CCc1c(C)[nH]c(C(C)(C)N)nc1=O.Cl | 24.57%
Cc1cc(C(=O)NC(CC(C)C)C(=O)Nc2cc[nH]n2)c(C)o1 (stereo not given) | 2.286%
CCN1CCCC(C)(C(=O)NCCc2n[nH]c(=O)[nH]2)C1 (stereo not given) | 34.99%
Cc1ccccc1CN1CCC(CNC(=O)Cn2cncn2)CC1 | 9.92%
CCCn1ncc(CN2C[C@@H]3CCCN3C[C@H]2Cc2ccccc2)c1C | 112.1%
O=S(=O)(C1CC1)N1CCOC2(CCCN(c3ccccc3)C2)C1 (stereo not given) | -6.387%
CN(CCc1ccccc1)Cc1cc(C(=O)N2CCSCC2)no1 | -17.09%
Cc1cn2c(=O)c(-c3ccnc(N[C@@H]4CCOC4)n3)cnc2s1 | 101%
COc1cccc(N2CC3(CCN(c4cnccn4)C3)CC2=O)c1 (stereo not given) | -7.581%
CC1c2ncc(Cn3cccn3)n2CCN1Cc1ccc(F)cc1.O=C(O)C(F)(F)F (stereo not given) | 95.73%
N[C@H]1CN(S(=O)(=O)N2CCCC2)C[C@@H]1c1ccccc1 | -9.902%
Cc1nc(COC[C@H]2CC[C@H]3[C@H](CCN3C(N)=O)O2)cs1 | -9.234%
CCc1noc(CN(C)C(=O)COc2cc(Cl)cc(Cl)c2)n1 | -5.267%
Cc1ccc(CNCc2nnc3n2CC(C(F)(F)F)CC3)cc1 (stereo not given) | -7.096%
CN(CCS(C)(=O)=O)C1CCCN(Cc2noc(C3CC3)n2)C1 (stereo not given) | 107.2%
Cc1cc(=O)[nH]c(-n2nc(C)c(CCC(=O)NCc3cccs3)c2C)n1 | 127.2%
COc1ccccc1CN1C[C@@H]2CN(C(C)=O)CCO[C@@H]2C1.O=C(O)C(F)(F)F | 111.4%
CN1CCCC(c2cccc(CCC(=O)NCC3(C)COC3)n2)C1 (stereo not given) | 99.75%

Compound | Percent Effect
O=C(NCC1(c2ccc(F)cc2)CC1)N1CCC2(CCOC2)C1 (stereo not given) | -4.934%
CCc1noc(CC)c1CNC(=O)Nc1cccc(C(=O)N(C)C)c1 | 14.38%
CN(C)c1ncc(I)c(C2CCCCN2C)n1 (stereo not given) | 140.6%
Clc1snnc1CN1CCOC(CNc2cccnn2)C1 (stereo not given) | -2.392%
OC(CNc1ccc(Cl)cn1)CN1CCOCC1 (stereo not given) | -5.222%
Cc1ccccc1OC(C(=O)N1CCC2(CC1)CN(C)C(=O)O2)C(C)C (stereo not given) | -8.932%
COc1cc(N2C[C@@H]3COC[C@@H](Cc4nnc(C)o4)[C@@H]3C2)ncn1 | 80.24%
Fc1cccc(CCN(c2ccc3nnnn3n2)C2CC2)c1 | -14.94%
O=C1N(CCCc2ccccc2)CCCC1(O)CNCc1ccccc1 (stereo not given) | -2.179%
CN(C)CCn1c2c(ccc1=O)CC(NC(=O)c1cnccn1)CC2.O=C(O)C(F)(F)F (stereo not given) | 97.98%
CCC1c2ccccc2CCN1C(=O)c1ccnc(C(=O)OC)c1 (stereo not given) | -12.45%
OCC(O)CSCc1nnc(-c2ccc(Cl)cc2)o1 (stereo not given) | -3.672%
Cc1cc(C)n(C2CN(C(=O)Cn3c(=O)c(C)nc4ccccc43)C2)n1 | -1.32%
O=C(NCCCn1ccnc1)N1CCCC1c1cccs1 (stereo not given) | 8.272%
Cc1ccccc1CNC(=O)N1C[C@H]2C[C@H](C(=O)N3CCCC3)[C@@H](C1)O2 | 2.79%
c1cnnc(N2CCCC(NCc3ccc(-n4cncn4)cc3)C2)c1 (stereo not given) | -12.46%
O=C(NC(CN1CCCC1)c1ccccc1)c1c(O)cc(F)cc1F (stereo not given) | -3.42%
COc1ccc2c(ccn2CCC(=O)Nc2ccc(C(N)=O)cc2)c1 | 111.4%
O=C(C1CCCCC1)N1CCC2(COc3ncccc3S(=O)(=O)N2)C1 (stereo not given) | 116.2%
CCC1CN(CC(=O)Nc2sccc2C#N)CCO1 (stereo not given) | -10.74%
Cc1ccc(NS(=O)(=O)c2cnn(Cc3ccccc3)c2)c(C(=O)O)c1 | 100.3%
